Measured values as given in the supplement of paper PMC13380429.

Test system: Vero E6 infected with SARS-CoV-2
Test: inhibition of SARS-CoV-2 cytopathic effect; higher = more antiviral protection, active = above 15
Details: 48 h

Measured: inhibition of SARS-CoV-2 cytopathic effect

COc1cc(NC(=O)Nc2cccc(CNC(=O)O[C@H]3CCOC3)c2)ccc1-c1cnco1 [merimepodib]
inactive: 1 nM 0.31% | 8.33 nM 0.11% | 100 nM -0.15% | 833.33 nM 2.5% | 10000 nM 8.45%

CN(C)/N=N/c1[nH]cnc1C(N)=O [dacarbazine]
inactive: 1 nM 2.03% | 8.33 nM 1.02% | 100 nM 2.4% | 833.33 nM 2.07% | 10000 nM -3.02%

C=CC[N+]1([C@H]2C[C@H]3[C@@H]4CC[C@H]5C[C@H](O)[C@@H](N6CCOCC6)C[C@]5(C)[C@H]4CC[C@]3(C)[C@H]2OC(C)=O)CCCC1
inactive: 1 nM -0.55% | 8.33 nM -0.87% | 100 nM 2.36% | 833.33 nM 1.73% | 10000 nM 0.75%

COc1ccc2[nH]c(SCc3ncc(C)c(OC)c3C)nc2c1 [omeprazole-sulfide]
inactive: 1 nM -13.8% | 8.33 nM -15.1% | 100 nM -15.8% | 833.33 nM -15.3% | 10000 nM -13.7%

COc1ccc2cccc(N3CCN(CCNC(=O)c4ccc(F)cc4)CC3)c2c1
inactive: 1 nM -1.86% | 8.33 nM -0.57% | 100 nM 0.77% | 833.33 nM 0.7% | 10000 nM -3.37%

CN1C/C=C/CCOc2cccc(c2)-c2ccnc(n2)Nc2cccc(c2)C1
inactive: 1 nM 5.51% | 8.33 nM 0.11% | 100 nM 0.3% | 833.33 nM -10.7% | 10000 nM -9.98%

CC1(C)S[C@@H]2[C@H](NC(=O)COc3ccccc3)C(=O)N2[C@H]1C(=O)O [penicillin-v-potassium]
inactive: 1 nM -0.76% | 8.33 nM 1.87% | 100 nM -1.93% | 833.33 nM 1.76% | 10000 nM 0.08%

CC(C)N(CCCNC(=O)Nc1ccc(C(C)(C)C)cc1)C[C@H]1O[C@@H](n2cc(Br)c3c(N)ncnc32)[C@H](O)[C@@H]1O
inactive: 1 nM 0.32% | 8.33 nM 9.52% | 100 nM -1.5% | 833.33 nM -1.25% | 10000 nM 0.03%

COC1(C2=NCCN2)COc2ccccc2O1 (stereo not given)
inactive: 1 nM 0.37% | 8.33 nM 1.98% | 100 nM -0.68% | 833.33 nM 1.5% | 10000 nM 1.58%

C[N+]1([O-])[C@@H]2CC[C@H]1C[C@@H](OC(=O)C(CO)c1ccccc1)C2 (stereo not given in full) [atropine-oxide]
inactive: 1 nM -2.53% | 8.33 nM -2.05% | 100 nM -1.67% | 833.33 nM -2.02% | 10000 nM -1.76%

C[C@H](Oc1ccc(S(C)(=O)=O)cc1C(=O)N1CCN(c2ncc(C(F)(F)F)cc2F)CC1)C(F)(F)F [bitopertin]
inactive: 1 nM 1.07% | 8.33 nM 0.78% | 100 nM 1.93% | 833.33 nM 0.34% | 10000 nM -3.97%

CCOC(=O)[C@@]1(CCCCCCOc2ccc(Cl)cc2)CO1 [etomoxir]
inactive: 1 nM -0.23% | 8.33 nM -0.29% | 100 nM 1.79% | 833.33 nM 2.79% | 10000 nM -4.51%

S=C(NCc1ccc2c(c1)OCO2)N1CCN(c2ncnc3c2oc2ccccc23)CC1 [amuvatinib]
inactive: 1 nM 3.11% | 8.33 nM -0.46% | 100 nM 1.46% | 833.33 nM 2.33% | 10000 nM -1.9%

C=CCN1CC[C@]23c4c5ccc(O)c4O[C@H]2[C@@H](OCCOCCOCCOCCOCCOCCOCCOC)CC[C@@]3(O)[C@H]1C5 [naloxegol]
inactive: 1 nM 2.88% | 8.33 nM 0.75% | 100 nM 1.49% | 833.33 nM 0.6% | 10000 nM -1.7%

O=c1[nH]c2ccccc2n1C1CCN(CCOc2ccccc2)CC1 [oxiperomide]
inactive: 1 nM -1.51% | 8.33 nM -1.1% | 100 nM -2.1% | 833.33 nM -0.51% | 10000 nM 2.21%

CC(C)N1Cc2cc(S(C)(=O)=O)ccc2N(CCN2CC=C(c3c[nH]c4cc(F)ccc34)CC2)S1(=O)=O
inactive: 1 nM -0.02% | 8.33 nM 5.05% | 100 nM 2.58% | 833.33 nM 1.15% | 10000 nM 4%

NS(=O)(=O)NCc1csc2ccccc12
inactive: 1 nM 3.48% | 8.33 nM -0.74% | 100 nM -0.43% | 833.33 nM 3.95% | 10000 nM 2.4%

CC1(C)S[C@@H]2[C@H](NC(=O)[C@H](N)c3ccccc3)C(=O)N2[C@H]1C(=O)O [ampicillin]
inactive: 1 nM 0.57% | 8.33 nM 1.76% | 100 nM -0.8% | 833.33 nM -1.53% | 10000 nM 0.38%

CC(OC(=O)OC1CCCCC1)OC(=O)C1=C(CSc2nnnn2CCN(C)C)CS[C@@H]2[C@H](NC(=O)Cc3csc(N)n3)C(=O)N12 (stereo not given in full) [cefotiam-cilexetil]
inactive: 1 nM -0.8% | 8.33 nM 0.27% | 100 nM 0.74% | 833.33 nM 0.5% | 10000 nM -0.94%

OC[C@@H](O)[C@@H](O[C@@H]1O[C@H](CO)[C@H](O)[C@H](O)[C@H]1O)[C@H](O)[C@@H](O)CO
inactive: 1 nM -1.07% | 8.33 nM 0.84% | 100 nM 0.06% | 833.33 nM 0.18% | 10000 nM -0.36%

C[C@H](N)C(=O)N[C@@H](CCC(N)=O)C(=O)O [dipeptamin]
inactive: 1 nM -0.51% | 8.33 nM 1.67% | 100 nM -0.9% | 833.33 nM 0.75% | 10000 nM 0.66%

CC(C)NCC(O)COc1cccc2[nH]ccc12 (stereo not given) [pindolol]
inactive: 1 nM -3.04% | 8.33 nM 0.875% | 100 nM 0.95% | 833.33 nM -0.725% | 10000 nM -1.61%

O=C(Cc1ccc(-c2ccccc2)cc1)Nc1ccccn1 [difenpiramide]
inactive: 1 nM 2.42% | 8.33 nM 3.03% | 100 nM -1.56% | 833.33 nM 6.97% | 10000 nM 14.8%

N[C@@H](CSS(=O)(=O)O)C(=O)O [S-sulfo-L-cysteine]
inactive: 1 nM -0.33% | 8.33 nM 1.82% | 100 nM -0.09% | 833.33 nM 1.93% | 10000 nM 0.23%

COC(=O)C1=C(C)NC(C)=C(C(=O)OC/C=C/c2ccccc2)C1c1cccc([N+](=O)[O-])c1 (stereo not given) [pranidipine]
inactive: 1 nM 1.87% | 8.33 nM 0.47% | 100 nM -0.57% | 833.33 nM 1.4% | 10000 nM 8.67%

COc1ccc(C(C)=O)c(O)c1 [paeonol]
inactive: 1 nM 1.08% | 8.33 nM 1.99% | 100 nM 2.76% | 833.33 nM 0.69% | 10000 nM -4.98%

Cc1cccc(/C=C/c2ccccc2)n1
inactive: 1 nM 3.85% | 8.33 nM -0.34% | 100 nM -0.78% | 833.33 nM -1.72% | 10000 nM -2.74%

CC(C)(Oc1ccc(Cl)cc1)C(=O)N1CSCC1C(=O)O (stereo not given) [timofibrate]
inactive: 1 nM 1.85% | 8.33 nM 4.22% | 100 nM 2.73% | 833.33 nM -9.25% | 10000 nM 3.42%

Clc1ccc(C2(c3ccc(-c4cn[nH]c4)cc3)CCNCC2)cc1
inactive: 1 nM 1.57% | 8.33 nM -1.08% | 100 nM 1.96% | 833.33 nM -6.2% | 10000 nM -7.71%

CCOC(=O)/C=C(C)/C=C/C=C(C)/C=C/c1c(C)cc(OC)c(C)c1C [etretinate]
inactive: 1 nM -2.16% | 8.33 nM 0.11% | 100 nM 0.84% | 833.33 nM 2.68% | 10000 nM 3.85%

O=C(O)c1ccc(S(=O)(=O)N(Cl)Cl)cc1 [halazone]
inactive: 1 nM -0.04% | 8.33 nM 2.43% | 100 nM -0.73% | 833.33 nM -4.46% | 10000 nM -0.76%

CN(C)C(=O)[C@H](O)[C@H](Cc1ccccc1)NC(=O)c1cc2cc(Cl)ccc2[nH]1
inactive: 1 nM 0.8% | 8.33 nM -0.29% | 100 nM -0.45% | 833.33 nM 1.2% | 10000 nM 4.47%

CC(C)(C)N1CCC(c2ccccc2)(c2ccccc2)CC1 [budipine]
inactive: 1 nM 0.7% | 8.33 nM 3.31% | 100 nM 2.48% | 833.33 nM -0.28% | 10000 nM 1.72%

CC(C)C[C@H](NC(=O)N1CCCCCC1)C(=O)N[C@H](Cc1cn(C)c2ccccc12)C(=O)N[C@H](Cc1ccccn1)C(=O)O
inactive: 1 nM -0.85% | 8.33 nM 2.47% | 100 nM 0.97% | 833.33 nM -2.82% | 10000 nM 2.44%

O=C(CCBr)N1CCN(C(=O)CCBr)CC1 [pipobroman]
inactive: 1 nM 0.26% | 8.33 nM -0.92% | 100 nM -3.06% | 833.33 nM -6.9% | 10000 nM -3.48%

OCc1cccnc1 [nicotinyl-alcohol-tartrate]
inactive: 1 nM -0.34% | 8.33 nM -0.51% | 100 nM -0.17% | 833.33 nM 0.73% | 10000 nM -0.73%

C[C@@H](O)[C@H]1C(=O)N2C(C(=O)O)=C(SCCNC=N)C[C@H]12 [imipenem]
inactive: 1 nM 2.08% | 8.33 nM 10% | 100 nM 9.32% | 833.33 nM 2.66% | 10000 nM 4.17%

Oc1ccc(-c2c(-c3ccccc3)nn3c(C(F)(F)F)cc(C(F)(F)F)nc23)cc1
inactive: 1 nM 0.08% | 8.33 nM 0.21% | 100 nM -0.05% | 833.33 nM -1.7% | 10000 nM 11.9%

Nc1[nH]cnc2ncnc1-2 [adenine]
inactive: 1 nM 1.26% | 8.33 nM 0.3% | 100 nM 3.06% | 833.33 nM 6.45% | 10000 nM 3.2%

CC12CCC(C(=O)N(CCCCN3CCN(c4ccccn4)CC3)C1=O)C2(C)C (stereo not given) [piricapiron]
inactive: 1 nM -2.91% | 8.33 nM -0.34% | 100 nM -1.87% | 833.33 nM 0.95% | 10000 nM 1.64%
